Experimental data: PubChem BioAssay (NCATS)
Several values for one entry are separate records, joined by “and”; a condition that tells them apart may be missing. Equal values may be shown once. Inconclusive results are not listed. Activity calls are given as the source filed them. The call rests on the fitted dose curve; in most records, active means well fitted cell-killing curve with a large enough effect; inconclusive means small, poorly fitted or top-dose-only effect; inactive means no such curve, though single readings can be large or run the other way.

Assay: qHTS of pediatric cancer cell lines to identify multiple opportunities for drug repurposing: Primary screen for MG 63 (6-TG R) cells (AID 1347105); further: nearly all actives have a fitted effect of over 50% in size
Conditions: MG 63 (6-TG R) viability, CellTiter-Glo, 48 h; series mostly up to 46 µM; activity change, negative = cytotoxic: at the top concentration
Excerpt: Drug repurposing or repositioning has been offered as a strategy for drug development in oncology programs. This approach has special potential for childhood cancers and other rare or orphan diseases, where the expected return on new drug development has been a disincentive to pharmaceuticals. […] In this project we exploit the poly-pharmacology of drugs to discover new indications via phenotypic screening of a panel of 19 well-characterized cell lines derived from solid tumors seen in children and adolescents. The goal is to identify approved drugs with previously unrecognized anticancer properties that has the potential to reveal new mechanisms and biological processes involved in carcinogenesis or drug resistance. We employed a titration-based paradigm (quantitative high-throughput screening or qHTS), where all compounds were tested at multiple concentrations for their effect on cell viability. Concentration-response curves (CRCs) were derived directly from the primary screen, and both potency and efficacy values were used to identify compounds with robust bioactivity profiles. We screened the NIH Chemical Genomics Center (NCGC) Pharmaceutical Collection (NPC) and Mechanism Interrogation Plate (MIPE) small molecule collections of approved and investigational compounds against these cell lines; and measured metabolically active cells after 48 hours of compound treatment as a proxy for cell viability. […] Assay Submitter: Nathalia J. Martinez, National Center for Advancing Translational Sciences, National Institutes of Health, Rockville, MD, USA; email: natalia.martinez@nih.gov Shen, M et al. Quantitative high-throughput phenotypic screening of pediatric cancer cell lines identifies multiple opportunities for drug repurposing. Oncotarget 2017 Dec 19;9(4):4758-4772. PMID 29435139.
The cells were obtained from University of North Carolina (UNC), Pediatric Preclinical Testing Program (PPT), and Coriell Institute (CI). qHTS cell viability assay: Cells were assayed in growth media at a density of 500-1,000 cells/well. Five microliters of cells were dispensed into 1,536-well, white, solid-bottom, TC-treated plates (Greiner Bio One) using a multidrop dispenser and incubated at 37 degrees C, 5% CO2, under a humidified atmosphere for 5 hours. Twenty-three nanoliters of compounds and controls (neutral control DMSO or positive control bortezomib at final concentration of 2.3 µM) were subsequently transferred by Kalypsys pintool. For primary screens, the MIPE collection was tested at 11-point dilutions (final concentrations range from 0.78 nM to 46 µM) and the NPC collection at 8-point dilutions (final concentrations range from 0.59 nM to 46 µM). Compounds tested in follow-up screens were assayed at 11-point dilutions. Cells were incubated for 48 hours, followed by addition of 3 µL of CellTiter-Glo (Promega). After a 15 min incubation at room temperature, samples were analyzed for luminescence intensity using a ViewLux High-throughput CCD imager equipped with clear filters.
On the % scale 0 is the no-effect control and ±100 the full control effect; potency means the concentration at half of the fitted maximal effect.

With `CC(C)(C)COc1ccc(-n2cc(C(=O)O)cn2)cc1C#N` as the compound, how does the “activity change, negative = cytotoxic” value read?
Its value is -10.5% (inactive).

Which “activity change, negative = cytotoxic” value does the source give for `COc1ccccc1N1CCN(CCCNc2cc(=O)n(C)c(=O)n2C)CC1` here?
The value was -22.8% (inactive).

With `CCOC(=O)O[C@]1(C(=O)OCCl)CC[C@@H]2[C@H]3CCC4=CC(=O)C=C[C@]4(C)[C@@H]3[C@@H](O)C[C@@]21C` as the compound, how does the “activity change, negative = cytotoxic” value read?
The value was 23% (inactive).

For `COc1ccc2cc(-c3nc(-c4ccc(S(C)=O)cc4)[nH]c3-c3ccncc3)ccc2c1` (stereo not given), which “activity change, negative = cytotoxic” value is on record?
Its value is -19.7% (inactive).

With `COC1CCC(N(C(=O)C2CCC(C)CC2)c2cc(C3=CCCCC3)sc2C(=O)O)CC1` (stereo not given) as the compound, how does the “activity change, negative = cytotoxic” value read?
The value was 25.6% (inactive).

For `CC(C)C(C)C=CC(C)C1CCC2C3=CC=C4CC(O)CCC4(C)C3CCC21C` (stereo not given), which “activity change, negative = cytotoxic” value is on record?
The value was 3.58% (inactive).

For `Cc1cccc(C)c1OCC(C)N` (stereo not given), which “activity change, negative = cytotoxic” value is on record?
Its value is -19.8% (inactive).

For `CCN1CCC[C@H]1CNC(=O)c1cc(S(N)(=O)=O)ccc1OC`, which “activity change, negative = cytotoxic” value is on record?
The value was -12.4% (inactive).

Which “activity change, negative = cytotoxic” value does the source give for `CC1CCC(C(=O)N(c2cc(C#CC(C)(C)C)sc2C(=O)O)C2CCC(O)CC2)CC1` (stereo not given) here?
The value was 7.48% (inactive).

For `O=C(O)CCc1nc(-c2ccccc2)c(-c2ccccc2)o1`, which “activity change, negative = cytotoxic” value is on record?
Its value is -24.1% (inactive).

For `CC(=O)OC1C(C)OC(Oc2c(-c3ccc(O)cc3)oc3cc(O)cc(O)c3c2=O)C(O)C1OC(C)=O` (stereo not given), which “activity change, negative = cytotoxic” value is on record?
The value was -18.1% (inactive).

For `CC1(C)O[C@H]2C[C@@H]3[C@H]4CCC5=CC(=O)C=C[C@]5(C)[C@@]4(F)[C@@H](O)C[C@]3(C)[C@]2(C(=O)CO)O1`, which “activity change, negative = cytotoxic” value is on record?
The value was -17.2% (inactive).

With `CC(C)n1nc(-c2ccc3oc(N)nc3c2)c2c(N)ncnc21` as the compound, how does the Potency read?
Its Potency is 0.0007 µM (active).

With `CCN(CC)C(=O)c1ccc(O)c(OC)c1` as the compound, how does the “activity change, negative = cytotoxic” value read?
The value was -24.8% (inactive).

With `COc1ccc(-c2coc3cc(O)cc(O)c3c2=O)cc1` as the compound, how does the “activity change, negative = cytotoxic” value read?
Its value is 14.5% (inactive).

With `COc1ccc(-c2cc(=O)c3c(O)cc(O)cc3o2)cc1O` as the compound, how does the “activity change, negative = cytotoxic” value read?
The value was -5.43% (inactive).

With `C=CCc1ccc(O)c(-c2ccc(O)c(CC=C)c2)c1` as the compound, how does the Potency read?
Its Potency is 18.7 µM (active).

With `Cc1c[nH]c(C=C2C(=O)Nc3ccccc32)c1CCC(=O)O` as the compound, how does the “activity change, negative = cytotoxic” value read?
The value was -14.6% (inactive).

Which “activity change, negative = cytotoxic” value does the source give for `CN(C[C@@H]1COCCO1)S(=O)(=O)Nc1ccc2ccc3ncc(-c4cnn(C)c4)cc3c(=O)c2c1` here?
The value was -19.6% (inactive).

With `CN1C[C@H]2c3ccccc3Oc3ccc(Cl)cc3[C@@H]2C1` as the compound, how does the Potency read?
Its Potency is “inactive”.

With `COc1cc(O)c2c(c1)C(=O)c1cc(C)cc(O)c1C2=O` as the compound, how does the “activity change, negative = cytotoxic” value read?
The value was -5.94% [at 16.1 µM] (inactive).

Which Potency does the source give for `O=c1cc(N2CCOCC2)oc2c(-c3cccc4c3sc3ccccc34)cccc12` here?
The Potency was 14.8 µM (active).

Which “activity change, negative = cytotoxic” value does the source give for `CC(C(=O)O)c1ccc(-c2ccccc2)c(F)c1` (stereo not given) here?
Its value is -10.1% (inactive).

For `Cc1[nH]c(C=C2C(=O)Nc3ccc(S(=O)(=O)Cc4c(Cl)cccc4Cl)cc32)c(C)c1C(=O)N1CCC[C@H]1CN1CCCC1`, which Potency is on record?
The Potency was 23.5 µM (active).

With `CCn1c(C(=O)N(C2CC2)C2CC2)cc2c3c(ncn3C)c(Nc3cc(C)n(C)n3)nc21` as the compound, how does the “activity change, negative = cytotoxic” value read?
Its value is -26.3% (inactive).

For `Cc1c(NC(=O)c2ccc(C(C)(C)C)cc2)cccc1-c1cn(C)c(=O)c(Nc2ccc(C(=O)N3CCOCC3)cc2)n1`, which “activity change, negative = cytotoxic” value is on record?
The value was -22.7% (inactive).

With `Oc1ccc(C2CCN(c3ccnc4ccccc34)CC2)cc1O` as the compound, how does the “activity change, negative = cytotoxic” value read?
The value was -14.9% (inactive).

Which “activity change, negative = cytotoxic” value does the source give for `Cc1ccc(Nc2cc(-c3cccc(N4C(=O)c5ccccc5C4=O)c3)ncn2)cc1NS(C)(=O)=O` here?
Its value is -9.19% (inactive).

Which Potency does the source give for `Cc1nc(N)sc1-c1ccnc(Nc2ccc(N3CCOCC3)cc2)n1` here?
The Potency was 5.9 µM (active).

For `CCOC1OC(=O)C[C@H]1NC(=O)[C@@H]1CCCN1C(=O)[C@@H](NC(=O)c1ccc(N)c(Cl)c1)C(C)(C)C` (stereo not given in full), which “activity change, negative = cytotoxic” value is on record?
Its value is -6.09% (inactive).

Which Potency does the source give for `O=C(NOCC(O)CO)c1cc(Br)c(F)c(F)c1Nc1ccc(I)cc1F` (stereo not given) here?
Its Potency is 11.8 µM (active).

Which “activity change, negative = cytotoxic” value does the source give for `CCN(CC)CCNC(=O)c1ccc(N)cc1` here?
The value was -12.1% (inactive).

Which Potency does the source give for `O=C(CCCCCCC(=O)Nc1ccccc1)NO` here?
Its Potency is 3.35 µM (active) and 3.72 µM (active).

Which “activity change, negative = cytotoxic” value does the source give for `O=c1ccn([C@@H]2O[C@H](CO)[C@H](O)[C@H]2O)c(=O)[nH]1` here?
Its value is 12.5% (inactive).

With `O=C(O)c1cc(-c2ccccc2)nc2ccccc12` as the compound, how does the “activity change, negative = cytotoxic” value read?
Its value is -8.08% (inactive).

With `NC(CO)(CO)CCc1ccc(Sc2cccc(OCc3ccccc3)c2)cc1Cl` as the compound, how does the Potency read?
The Potency was 29.6 µM (active).

With `Oc1ccc(C2=Cc3ccc(O)cc3OC2)cc1` as the compound, how does the “activity change, negative = cytotoxic” value read?
The value was -28.5% (inactive).

For `CC1(C)Cc2c(sc(NC(=S)NC(=O)c3ccccc3)c2C(=O)O)CO1`, which “activity change, negative = cytotoxic” value is on record?
Its value is 11.7% (inactive).

With `O=c1c(-c2ccc(O)cc2)coc2cc(OC3O[C@H](CO)[C@H](O)[C@H](O)[C@H]3O)cc(O)c12` (stereo not given in full) as the compound, how does the “activity change, negative = cytotoxic” value read?
The value was -43.2% (inactive).

With `COc1ccc(C2Sc3ccccc3N(CCN(C)C)C(=O)C2OC(C)=O)cc1` (stereo not given) as the compound, how does the “activity change, negative = cytotoxic” value read?
The value was -1.9% (inactive).
